Several values for one entry are separate records, joined by “and”; a condition that tells them apart may be missing. Equal values may be shown once. In all, about 5,500 compounds went through this assay and about 2,000 (36%) were called active. Not shown: some 18% with an inconclusive outcome. Cut-off read from the data, not from the text of the source: active = normalized growth mostly below about 0.91 (no sharp cut-off); inconclusive = no clear call, values can overlap the other calls; inactive = mostly above about 0.92. The list shows a part of the results.
Assay: chemical genetic growth profiling, strain panel (AID 1159580);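 note: tested at 20 µM; growth read once vehicle control cultures reached saturation at 30 °C; 1 = growth at the plate median or of vehicle wells; lower values mean less growth of the strain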
Settings: S. cerevisiae deletion strains, growth OD

Measured: normalized growth

NC12CC3CC(CC(C3)C1)C2
inactive: locus YAL021C, strain ccr4, stronger effect = lower value 0.977 | locus YAL026C, strain drs2, stronger effect = lower value 0.996 | locus YAL030W, strain snc1, stronger effect = lower value 1.01 | locus YAL040C, strain CLN3, stronger effect = lower value 0.968 | locus YBL061C, strain skt5, stronger effect = lower value 1.01 | locus YBR009C, strain hhf1, stronger effect = lower value 0.99 | locus YBR021W, strain FUR4, stronger effect = lower value 0.992 | locus YBR023C, strain chs3, stronger effect = lower value 1.01 | locus YBR171W, strain sec66, stronger effect = lower value 1.01 | locus YBR229C, strain ROT2, stronger effect = lower value 1 | locus YBR231C, strain swc5, stronger effect = lower value 1.03 | locus YBR279W, strain paf1, stronger effect = lower value 0.994 | locus YCL011C, strain gbp2, stronger effect = lower value 0.985 | locus YCL016C, strain dcc1, stronger effect = lower value 0.977 | locus YCL029C, strain bik1, stronger effect = lower value 1.02 | locus YCL061C, strain MRC1 (second series), stronger effect = lower value 0.991 | locus YCL061C, strain MRC1, stronger effect = lower value 1.04 | locus YCL069W, strain vba3, stronger effect = lower value 1.01 | locus YCR088W, strain abp1, stronger effect = lower value 1.01 | locus YDL005C, strain med2, stronger effect = lower value 0.987 | locus YDL035C, strain GPR1, stronger effect = lower value 1.01 | locus YDL040C, strain nat1, stronger effect = lower value 1 | locus YDL074C, strain BRE1, stronger effect = lower value 1.02 | locus YDL101C, strain DUN1, stronger effect = lower value 1.02 | locus YDL134C, strain PPH21, stronger effect = lower value 1 | locus YDL185W, strain tfp1, stronger effect = lower value 1.02 | locus YDL192W, strain arf1, stronger effect = lower value 1.03 | locus YDR001C, strain nth1, stronger effect = lower value 0.995 | locus YDR069C, strain doa4, stronger effect = lower value 1.01 | locus YDR101C, strain arx1, stronger effect = lower value 1.03 | locus YDR137W, strain rgp1, stronger effect = lower value 1.03 | locus YDR150W, strain NUM1, stronger effect = lower value 0.992 | locus YDR159W, strain sac3, stronger effect = lower value 0.989 | locus YDR162C, strain NBP2, stronger effect = lower value 1.02 | locus YDR195W, strain ref2 1 | locus YDR297W, strain sur2, stronger effect = lower value 1.01 | locus YDR318W, strain mcm21, stronger effect = lower value 1.02 | locus YDR334W, strain swr1, stronger effect = lower value 0.994 | locus YDR335W, strain msn5, stronger effect = lower value 1.01 | locus YDR363W, strain ESC2, stronger effect = lower value 1.04 | locus YDR388W, stronger effect = lower value 1.02 | locus YDR392W, strain spt3, stronger effect = lower value 0.96 | locus YDR502C, strain sam2, stronger effect = lower value 1.01 | locus YEL003W, strain gim4, stronger effect = lower value 1.03 | locus YEL037C, strain rad23, stronger effect = lower value 0.995 | locus YEL061C, strain CIN8 (second series), stronger effect = lower value 0.998 | locus YEL061C, strain CIN8, stronger effect = lower value 1.01 | locus YER002W, strain NOP16, stronger effect = lower value 0.993 | locus YER015W, strain faa2, stronger effect = lower value 1.01 | locus YER016W, strain bim1, stronger effect = lower value 0.996 | locus YER110C, stronger effect = lower value 1.03 | locus YER111C, strain swi4, stronger effect = lower value 0.998 | locus YER155C, strain BEM2 (second series), stronger effect = lower value 1.05 | locus YER155C, strain BEM2, stronger effect = lower value 0.998 | locus YER167W, strain BCK2, stronger effect = lower value 1 | locus YFR010W, strain ubp6, stronger effect = lower value 1.01 | locus YGL078C, strain dbp3, stronger effect = lower value 1.02 | locus YGL086W, strain mad1, stronger effect = lower value 1.01 | locus YGL167C, strain pmr1, stronger effect = lower value 1 | locus YGL173C, strain kem1, stronger effect = lower value 1.03 | locus YGL227W, strain vid30, stronger effect = lower value 1 | locus YGL240W, strain doc1, stronger effect = lower value 1.04 | locus YGL248W, strain PDE1, stronger effect = lower value 1.03 | locus YGL253W, strain hxk2, stronger effect = lower value 0.98 | locus YGR078C, strain PAC10, stronger effect = lower value 0.999 | locus YGR135W, strain pre9, stronger effect = lower value 1.01 | locus YGR229C, strain SMI1, stronger effect = lower value 1.01 | locus YGR252W, strain gcn5, stronger effect = lower value 1.03 | locus YHR013C, strain ard1, stronger effect = lower value 1 | locus YHR027C, strain rpn1, stronger effect = lower value 0.996 | locus YHR030C, strain SLT2, stronger effect = lower value 1 | locus YHR079C, strain IRE1 (second series), stronger effect = lower value 1.03 | locus YHR079C, strain IRE1, stronger effect = lower value 1.02 | locus YHR094C, strain hxt1, stronger effect = lower value 1.01 | locus YHR129C, strain ARP1, stronger effect = lower value 1.01 | locus YHR142W, strain chs7, stronger effect = lower value 0.995 | locus YHR200W, strain rpn10, stronger effect = lower value 1.02 | locus YIL066C, strain RNR3, stronger effect = lower value 1.02 | locus YIL073C, strain SPO22, stronger effect = lower value 1.11 | locus YIL125W, strain kgd1, stronger effect = lower value 1.02 | locus YIR030C, strain dcg1, stronger effect = lower value 1.02 | locus YJL092W, strain hpr5, stronger effect = lower value 1.01 | locus YJL095W, strain BCK1 (second series), stronger effect = lower value 1.01 | locus YJL095W, strain BCK1, stronger effect = lower value 1.02 and 1.03 | locus YJL115W, strain asf1, stronger effect = lower value 0.999 | locus YJL129C, strain trk1, stronger effect = lower value 1.01 | locus YJL134W, strain LCB3, stronger effect = lower value 1.01 | locus YJL154C, strain vps35, stronger effect = lower value 0.998 | locus YJL164C, strain tpk1, stronger effect = lower value 0.98 | locus YJL166W, strain qcr8, stronger effect = lower value 1.04 | locus YJL168C, strain set2, stronger effect = lower value 1.02 | locus YJL187C, strain SWE1 (second series), stronger effect = lower value 1.03 | locus YJL187C, strain SWE1, stronger effect = lower value 1.01 | locus YJR043C, strain POL32, stronger effect = lower value 0.986 | locus YJR066W, strain TOR1, stronger effect = lower value 0.988 | locus YJR075W, strain HOC1, stronger effect = lower value 1.02 | locus YKL009W, strain mrt4, stronger effect = lower value 1.02 | locus YKL068W, stronger effect = lower value 1.01 | locus YKL085W, strain MDH1 (second series), stronger effect = lower value 1.01 | locus YKL085W, strain MDH1, stronger effect = lower value 1.01 | locus YKL160W, strain elf1, stronger effect = lower value 1.02 | locus YKR001C, strain vps1, stronger effect = lower value 1.01 | locus YKR026C, strain gcn3, stronger effect = lower value 1 | locus YKR091W, strain srl3, stronger effect = lower value 1 | locus YLL001W, strain dnm1, stronger effect = lower value 1.02 | locus YLL026W, stronger effect = lower value 1.01 | locus YLL041C, strain sdh2, stronger effect = lower value 0.993 | locus YLR027C, strain aat2, stronger effect = lower value 1.01 | locus YLR039C, strain RIC1, stronger effect = lower value 1.04 | locus YLR058C, strain SHM2, stronger effect = lower value 1.02 | locus YLR102C, strain apc9, stronger effect = lower value 1.02 | locus YLR113W, strain HOG1, stronger effect = lower value 1.04 | locus YLR221C, strain rsa3, stronger effect = lower value 0.986 | locus YLR258W, strain gsy2, stronger effect = lower value 0.993 | locus YLR262C, strain YPT6 (second series), stronger effect = lower value 1.03 | locus YLR262C, strain YPT6, stronger effect = lower value 1.07 | locus YLR268W, strain sec22, stronger effect = lower value 1.02 | locus YLR320W, strain mms22, stronger effect = lower value 0.977 | locus YLR330W, strain CHS5, stronger effect = lower value 1.01 | locus YLR342W, strain FKS1 (second series), stronger effect = lower value 0.997 | locus YLR342W, strain FKS1, stronger effect = lower value 1.03 | locus YLR357W, strain rsc2, stronger effect = lower value 0.993 | locus YLR370C, strain arc18, stronger effect = lower value 1 | locus YLR371W, strain rom2, stronger effect = lower value 1.02 | locus YLR384C, strain iki3, stronger effect = lower value 0.998 | locus YLR418C, strain cdc73, stronger effect = lower value 1.04 | locus YML016C, strain PPZ1, stronger effect = lower value 1.01 | locus YML032C, strain rad52, stronger effect = lower value 1.01 | locus YML120C, strain ndi1, stronger effect = lower value 1.03 | locus YML124C, strain tub3, stronger effect = lower value 1.02 | locus YMR058W, strain fet3, stronger effect = lower value 1.01 | locus YMR078C, strain ctf18, stronger effect = lower value 1.04 | locus YMR125W, strain sto1, stronger effect = lower value 0.999 | locus YMR129W, stronger effect = lower value 1 | locus YMR205C, strain PFK2, stronger effect = lower value 1.01 | locus YMR223W, strain ubp8, stronger effect = lower value 1.02 | locus YMR231W, strain pep5, stronger effect = lower value 0.999 | locus YMR307W, strain GAS1, stronger effect = lower value 0.933 | locus YNL067W, strain RPL9B, stronger effect = lower value 1.03 | locus YNL071W, strain lat1, stronger effect = lower value 0.989 | locus YNL128W, strain TEP1, stronger effect = lower value 0.983 | locus YNL153C, strain GIM3, stronger effect = lower value 1 | locus YNL175C, strain NOP13, stronger effect = lower value 0.996 | locus YNL183C, strain NPR1, stronger effect = lower value 0.972 | locus YNL197C, strain WHI3, stronger effect = lower value 0.978 | locus YNL209W, strain ssb2, stronger effect = lower value 0.989 | locus YNL224C, strain SQS1, stronger effect = lower value 1.01 | locus YNL233W, strain BNI4, stronger effect = lower value 1.02 | locus YNL248C, strain rpa49, stronger effect = lower value 0.994 | locus YNL250W, strain rad50, stronger effect = lower value 1.04 | locus YNL271C, strain bni1, stronger effect = lower value 1.03 | locus YNL298W, strain CLA4, stronger effect = lower value 1.02 | locus YNL307C, strain MCK1, stronger effect = lower value 1.03 | locus YNL322C, strain KRE1 (second series), stronger effect = lower value 0.999 | locus YNL322C, strain KRE1, stronger effect = lower value 1 | locus YNR049C, strain mso1, stronger effect = lower value 1 | locus YNR052C, strain pop2, stronger effect = lower value 1.02 | locus YOL006C, strain TOP1, stronger effect = lower value 1.1 | locus YOL012C, strain htz1 1.89 | locus YOL147C, strain pex11, stronger effect = lower value 1.03 | locus YOR001W, strain rrp6, stronger effect = lower value 1.05 | locus YOR061W, strain CKA2, stronger effect = lower value 1.02 | locus YOR069W, strain VPS5, stronger effect = lower value 1.01 | locus YOR070C, strain gyp1, stronger effect = lower value 0.99 | locus YOR080W, strain dia2, stronger effect = lower value 1.01 | locus YOR083W, strain WHI5 (second series), stronger effect = lower value 1 | locus YOR083W, strain WHI5, stronger effect = lower value 0.994 | locus YOR106W, strain vam3, stronger effect = lower value 1.04 | locus YOR136W, strain idh2, stronger effect = lower value 1.03 | locus YOR144C, strain elg1, stronger effect = lower value 1.02 | locus YOR184W, strain ser1, stronger effect = lower value 1.02 | locus YOR231W, strain MKK1, stronger effect = lower value 1.02 | locus YOR265W, strain rbl2, stronger effect = lower value 1.01 | locus YOR270C, strain vph1, stronger effect = lower value 1.03 | locus YOR290C, strain snf2, stronger effect = lower value 0.97 | locus YOR316C, strain cot1, stronger effect = lower value 1.02 | locus YPL051W, strain arl3, stronger effect = lower value 1.02 | locus YPL055C, strain LGE1, stronger effect = lower value 1.01 | locus YPL078C, strain atp4, stronger effect = lower value 1.05 | locus YPL106C, strain sse1, stronger effect = lower value 0.986 | locus YPL240C, strain hsp82, stronger effect = lower value 1.01 | locus YPL241C, strain CIN2, stronger effect = lower value 1 | locus YPL256C, strain CLN2, stronger effect = lower value 1.02 | locus YPR119W, strain clb2, stronger effect = lower value 1.02 | locus YPR141C, strain kar3, stronger effect = lower value 1.03 | locus YPR163C, strain tif3, stronger effect = lower value 1.02 | locus YPR167C, strain met16, stronger effect = lower value 1.03 | strain wtn01, stronger effect = lower value 1.01

Reference: PubChem BioAssay AID1159580 (chemical genetic matrix, 2015)
